# From PubChem BioAssay (NCATS)
# “And” between values parts separate entries of the source, which are not always exact repeats. Equal entries are not always repeated. Inconclusive results are not listed. Where a call stands in place of a potency, no number is given. The source made the active and inactive calls. Calls come from the whole dose curve. Bridge positions count the residues as written; N and C are the ends. Square brackets hold non-standard residues; d marks the D form. Peptide text beside a SMILES is read from it. * marks the point of attachment. X1 = CCC(C)C(N)C1=NC(C(=O)*)CS1; dOrn = NCCC[C@@H](N)C(=O)O
# Legend:
# [1] = Primary qHTS for inhibitors of SARS-S pseudo-typed particle cell entry (AID 1479145); conditions: SARS-S pseudotyped particle cell entry, luciferase reporter; series mostly up to 57.1 µM; note: nearly all actives have a fitted effect of over 45% in size
# [2] = Primary qHTS for Huh7 cytotoxicity: counterscreen for inhibitors of MERS-S pseudotyped particle cell entry (AID 1479147); conditions: cell viability read-out; series mostly up to 57.1 µM
# [3] = Primary qHTS for inhibitors of MERS-S pseudo-typed particle cell entry (AID 1479149); conditions: MERS-S pseudotyped particle entry, luciferase; series mostly up to 57.1 µM; note: nearly all actives have a fitted effect of over 60% in size
# [4] = Primary qHTS for Vero E6 cytotoxicity: counterscreen for inhibitors of SARS-S pseudo-typed particle cell entry (AID 1479150); conditions: cell viability; series mostly up to 57.1 µM
# [5] = Cytotoxicity counterscreen for inhibitors of SARS-CoV-2 cell entry (AID 1645845); conditions: cell viability (SARS-CoV-2 entry assay cells); series mostly up to 57.1 µM; note: nearly all actives have a fitted effect of over 50% in size
# Method in brief: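 Counterscreen run in the same HEK293-ACE2 line as the pseudotyped-particle entry assay, without particles. Viability after 48 h at 37 C was read as ATP luminescence, scaled between cell-containing and cell-free wells.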
# [6] = Primary qHTS to identify inhibitors of SARS-CoV-2 cell entry (AID 1645846); conditions: SARS-CoV-2 pseudovirus cell entry assay, luminescence; activity change, negative = inhibition: at 57.1 µM (top of the series) unless noted; note: nearly all actives have a fitted effect of over 45% in size
# Method in brief: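 HEK293 cells stably expressing human ACE2, pre-treated 1 h with compound, then infected with MLV particles pseudotyped with Wuhan-Hu-1 spike (C-terminal 19-aa truncation). Luciferase luminescence after 48 h at 37 °C, normalised to spike PP and bald PP.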
structure (smiles),measurement,setting,value
C=C(C)C1CC=C(C)CC1 (configuration not stated),Potency,[1],inactive
same,Potency,[2],inactive
same,Potency,[3],inactive
same,Potency,[4],inactive
same,Potency,[5],inactive
same,"activity change, negative = inhibition",[6],-21.4% [at 114 µM]
CO/N=C(\C(=O)N[C@@H]1C(=O)N2C(C(=O)O)=C(Cn3ccc(=N)n3CCO)CS[C@H]12)c1csc(N)n1,Potency,[1],inactive
same,Potency,[2],inactive
same,Potency,[3],inactive
same,Potency,[4],inactive
same,Potency,[5],inactive
same,"activity change, negative = inhibition",[6],-19.1%
CNC(=O)OCc1cccc(COC(=O)NC)n1,Potency,[1],inactive
same,Potency,[2],inactive
same,Potency,[3],inactive
same,Potency,[4],inactive
same,Potency,[5],inactive
same,Potency,[6],inactive
C[C@H]1C[C@@H]2[C@H]([C@@H](O)C[C@@]3(C)[C@H]2CC[C@]3(O)C(=O)COC(=O)CCC(=O)O)[C@@]2(C)C=CC(=O)C=C12,Potency,[1],inactive
same,Potency,[2],inactive
same,Potency,[3],inactive
same,Potency,[4],inactive
same,Potency,[5],inactive
same,"activity change, negative = inhibition",[6],-18.6%
C[C@H]1CN(C[C@H](Cc2ccccc2)C(=O)NCC(=O)O)CC[C@@]1(C)c1cccc(O)c1,Potency,[1],inactive
same,Potency,[2],inactive
same,Potency,[3],inactive
same,Potency,[4],inactive
same,Potency,[5],inactive
same,"activity change, negative = inhibition",[6],-6.59% and -17.3%
C=C(C)CNc1ccc(C(C)C(=O)O)cc1 (configuration not stated),Potency,[1],inactive
same,Potency,[2],inactive
same,Potency,[3],inactive
same,Potency,[4],inactive
same,Potency,[5],inactive
same,"activity change, negative = inhibition",[6],-20.2%
O=P(O)(O)OC(Cn1cncn1)(Cn1cncn1)c1ccc(F)cc1F,Potency,[1],inactive
same,Potency,[2],inactive
same,Potency,[3],inactive
same,Potency,[4],inactive
same,Potency,[5],inactive
same,"activity change, negative = inhibition",[6],-20.2%
CCC=CCC=CCC=CCCCCCCCC(=O)O,Potency,[1],inactive
same,Potency,[2],inactive
same,Potency,[3],inactive
same,Potency,[4],inactive
same,Potency,[5],inactive
same,Potency,[6],inactive
NC(C(=O)NC1C(=O)N2C(C(=O)O)=C(CSc3cn[nH]n3)CSC12)c1ccc(O)cc1 (configuration not stated),Potency,[1],inactive
same,Potency,[2],inactive
same,Potency,[3],inactive
same,Potency,[4],inactive
same,Potency,[5],inactive
same,"activity change, negative = inhibition",[6],-22%
C#C[C@]1(O)CCC2C3CCC4=C(CCC(=O)C4)C3CC[C@@]21C (some centres not stated),Potency,[1],inactive
same,Potency,[2],inactive
same,Potency,[3],inactive
same,Potency,[4],inactive
same,Potency,[5],inactive
same,"activity change, negative = inhibition",[6],-12.9%
CCCCCCCCCCCCCCCC(=O)OCC(=O)[C@@]1(O)[C@H](C)C[C@H]2[C@@H]3CCC4=CC(=O)C=C[C@]4(C)[C@@]3(F)[C@@H](O)C[C@@]21C,Potency,[1],inactive
same,Potency,[2],inactive
same,Potency,[3],inactive
same,Potency,[4],inactive
same,Potency,[5],inactive
same,"activity change, negative = inhibition",[6],3.26%
O=P(O)(O)CP(=O)(O)O,Potency,[1],inactive
same,Potency,[2],inactive
same,Potency,[3],inactive
same,Potency,[4],inactive
same,Potency,[5],inactive
same,"activity change, negative = inhibition",[6],-15.6%
C/C(=C\C(=O)OCCCCCCCCC(=O)O)C[C@@H]1OC[C@H](C[C@@H]2O[C@H]2[C@@H](C)[C@H](C)O)[C@@H](O)[C@H]1O,Potency,[1],inactive
same,Potency,[2],inactive
same,Potency,[3],inactive
same,Potency,[4],inactive
same,Potency,[5],inactive
same,"activity change, negative = inhibition",[6],-28.4%
CO[C@H]1/C=C\O[C@@]2(C)Oc3c(C)c(O)c4c(O)c(c5c(nc6cc(C)ccn65)c4c3C2=O)NC(=O)/C(C)=C\C=C/[C@H](C)[C@H](O)[C@@H](C)[C@@H](O)[C@@H](C)[C@H](OC(C)=O)[C@@H]1C,Potency,[1],inactive
same,Potency,[2],inactive
same,Potency,[3],inactive
same,Potency,[4],inactive
same,Potency,[5],inactive
same,"activity change, negative = inhibition",[6],-25.8%
CC(C)C[C@H](NC(=O)[C@@H](COC(C)(C)C)NC(=O)[C@H](Cc1ccc(O)cc1)NC(=O)[C@H](CO)NC(=O)[C@H](Cc1c[nH]c2ccccc12)NC(=O)[C@H](Cc1cnc[nH]1)NC(=O)[C@@H]1CCC(=O)N1)C(=O)N[C@@H](CCCN=C(N)N)C(=O)N1CCC[C@H]1C(=O)NNC(N)=O,Potency,[1],inactive
same,Potency,[2],inactive
same,Potency,[3],inactive
same,Potency,[4],inactive
same,Potency,[5],inactive
same,"activity change, negative = inhibition",[6],-11.8% [at 27.1 µM]
CN1CC(O)c2cc(N=NC(N)=O)c(O)cc21 (configuration not stated),Potency,[1],inactive
same,Potency,[2],inactive
same,Potency,[3],inactive
same,Potency,[4],inactive
same,Potency,[5],inactive
same,"activity change, negative = inhibition",[6],-20%
CCC(=O)NC[C@@H]1C[C@H]1c1cccc2c1CCO2,Potency,[1],inactive
same,Potency,[2],inactive
same,Potency,[3],inactive
same,Potency,[4],inactive
same,Potency,[5],inactive
same,"activity change, negative = inhibition",[6],-21.9%
C[C@@H]1C[C@H]2[C@@H]3C[C@H](F)C4=CC(=O)C=C[C@]4(C)[C@@]3(F)[C@@H](O)C[C@]2(C)[C@@]1(O)C(=O)COC(=O)C(C)(C)C,Potency,[1],inactive
same,Potency,[2],inactive
same,Potency,[3],inactive
same,Potency,[4],inactive
same,Potency,[5],inactive
same,Potency,[6],inactive
CCC(C)C(N)C1=NC(C(=O)N[C@@H](CC(C)C)C(=O)N[C@H](CCC(=O)O)C(=O)N[C@H](C(=O)N[C@H]2CCCCNC(=O)[C@H](CC(N)=O)NC(=O)[C@@H](CC(=O)O)NC(=O)[C@H](Cc3cnc[nH]3)NC(=O)[C@@H](Cc3ccccc3)NC(=O)[C@H]([C@@H](C)CC)NC(=O)[C@@H](CCCN)NC2=O)[C@@H](C)CC)CS1 (some centres not stated) (X1-L[dE]IK[dOrn]I[dF]H[dD]N; lactam 4-C),Potency,[1],inactive
same,Potency,[2],inactive
same,Potency,[3],inactive
same,Potency,[4],inactive
same,Potency,[5],inactive
same,"activity change, negative = inhibition",[6],-8.8% [at 27.1 µM]
COc1cc(O)c(C(=O)Nc2nc(C(=O)NCCN(C(C)C)C(C)C)cs2)cc1OC,Potency,[1],inactive
same,Potency,[2],inactive
same,Potency,[3],inactive
same,Potency,[4],inactive
same,Potency,[5],inactive
same,"activity change, negative = inhibition",[6],-17.9%
CN(C)C=Nc1c(I)cc(I)c(CCC(=O)O)c1I,Potency,[1],inactive
same,Potency,[2],inactive
same,Potency,[3],inactive
same,Potency,[4],inactive
same,Potency,[5],inactive
same,"activity change, negative = inhibition",[6],-33.1%
CCCC1C(=O)N2C(N(C)C)=Nc3ccc(C)cc3N2C1=O (configuration not stated),Potency,[1],inactive
same,Potency,[2],inactive
same,Potency,[3],inactive
same,Potency,[4],inactive
same,Potency,[5],inactive
same,"activity change, negative = inhibition",[6],2.29% [at 114 µM]
CCOC(=O)CCC(=O)O[C@H]1[C@H](O[C@@H]2[C@@H](C)[C@H](O[C@H]3C[C@@](C)(OC)[C@@H](O)[C@H](C)O3)[C@@H](C)C(=O)O[C@H](CC)[C@@](C)(O)[C@H](O)[C@@H](C)C(=O)[C@H](C)CC2(C)O)O[C@H](C)C[C@@H]1N(C)C (some centres not stated),Potency,[1],inactive
same,Potency,[2],inactive
same,Potency,[3],inactive
same,Potency,[4],inactive
same,Potency,[5],inactive
same,"activity change, negative = inhibition",[6],-2.45%
OCC(O)COc1ccc(Cl)cc1 (configuration not stated),Potency,[1],inactive
same,Potency,[2],inactive
same,Potency,[3],inactive
same,Potency,[4],inactive
same,Potency,[5],inactive
same,"activity change, negative = inhibition",[6],-23.5% [at 171 µM]
NCCCC[C@H](NC(=O)[C@@H]1CCCN1C(=O)[C@@H]1CSSC[C@H](N)C(=O)N[C@@H](Cc2ccccc2)C(=O)N[C@@H](Cc2ccccc2)C(=O)N[C@@H](CCC(N)=O)C(=O)N[C@@H](CC(N)=O)C(=O)N1)C(=O)NCC(N)=O,Potency,[1],inactive
same,Potency,[2],inactive
same,Potency,[3],inactive
same,Potency,[4],inactive
same,Potency,[5],inactive
same,"activity change, negative = inhibition",[6],-27.3%
CO[C@H]1C[C@@H](O[C@@H]2/C(C)=C/C[C@@H]3C[C@@H](C[C@]4(CC[C@H](C)[C@@H](C5CCCCC5)O4)O3)OC(=O)[C@@H]3C=C(C)/C(=N/O)[C@H]4OC/C(=C\C=C\[C@@H]2C)[C@]43O)O[C@@H](C)[C@H]1O,Potency,[1],inactive
same,Potency,[2],inactive
same,Potency,[3],inactive
same,Potency,[4],inactive
same,Potency,[5],inactive
same,Potency,[6],inactive
C[C@@H]1C[C@H]2[C@@H]3CCC4=CC(=O)C=C[C@]4(C)[C@@]3(F)[C@@H](O)C[C@]2(C)[C@@]1(O)C(=O)COP(=O)(O)O,outcome,[1],inactive [at 11.4 µM]
same,outcome,[2],inactive [at 11.4 µM]
same,outcome,[3],inactive [at 11.4 µM]
same,outcome,[4],inactive [at 11.4 µM]
same,outcome,[5],inactive [at 11.3 µM]
same,outcome,[6],inactive [at 11.3 µM]
NCCCC[C@H](N)C(=O)O,outcome,[1],inactive [at 0.573 µM]
same,outcome,[2],inactive [at 0.573 µM]
same,outcome,[3],inactive [at 0.573 µM]
same,"activity change, negative = cytotoxicity",[4],2.08% [at 0.573 µM] (inactive)
same,"activity change, negative = cytotoxicity",[5],2.36% [at 0.702 µM] (inactive)
same,outcome,[6],inactive [at 0.702 µM]
O=C(Cn1cnnn1)N[C@@H]1C(=O)N2C(C(=O)O)=C(CSc3nncs3)CS[C@H]12,Potency,[1],inactive
same,Potency,[2],inactive
same,Potency,[3],inactive
same,Potency,[4],inactive
same,Potency,[5],inactive
same,"activity change, negative = inhibition",[6],-9.88%
C[C@@H]1CC2C3C[C@H](F)C4=CC(=O)C=C[C@]4(C)[C@@]3(F)[C@@H](O)C[C@]2(C)[C@@]1(OC(=O)c1ccco1)C(=O)SCF (some centres not stated),Potency,[1],inactive
same,Potency,[2],inactive
same,Potency,[3],inactive
same,Potency,[4],inactive
same,Potency,[5],inactive
same,"activity change, negative = inhibition",[6],3.79%
CC[C@@H](C)C[C@@H](C)CCCCCCCCC(=O)NC1C[C@@H](O)[C@@H](NCCN)NC(=O)[C@@H]2[C@@H](O)CCN2C(=O)[C@H]([C@H](O)CCN)NC(=O)[C@H]([C@H](O)[C@@H](O)c2ccc(O)cc2)NC(=O)[C@@H]2C[C@@H](O)CN2C(=O)[C@H]([C@@H](C)O)NC1=O (some centres not stated),Potency,[1],inactive
same,Potency,[2],inactive
same,Potency,[3],inactive
same,Potency,[4],inactive
same,Potency,[5],inactive
same,"activity change, negative = inhibition",[6],-9.2% [at 27.1 µM]
CCC(=C(CC)c1ccc(OP(=O)(O)O)cc1)c1ccc(OP(=O)(O)O)cc1,"activity change, negative = inhibition",[1],-9.86% [at 0.573 µM] (inactive)
same,outcome,[2],inactive [at 0.573 µM]
same,outcome,[3],inactive [at 0.573 µM]
same,"activity change, negative = cytotoxicity",[4],-3.89% [at 0.573 µM] (inactive)
same,"activity change, negative = cytotoxicity",[5],1.12% [at 0.702 µM] (inactive)
same,"activity change, negative = inhibition",[6],-22.1% [at 0.702 µM]
